The values that follow come from PubChem BioAssay.

SMILES strings stand for the structures. Unmarked numbers belong to inactive results. Calls of active or inactive are those of the source. Unless noted, no stated cut-off is given here; in the data, active means inhibition above about 33%; inactive means the rest.

The nature of assay [1]: StAR promoter reporter inhibitors, counter-screen for LRH-1 inverse agonist project, cell-based, luminescence, high throughput (AID 651611; in the data active means inhibition above about 28%). The following applies: StAR promoter luciferase reporter counterscreen, at 3.6 µM, stronger effect = higher value.
Assay [2] concerns the target Nuclear receptor subfamily 5 group A member 2 (Homo sapiens) (UniProt O00482). Put plainly: NR5A2 activity suppression in reporter cells – cell-based, luminescence, confirmation (AID 651613; in the data active means inhibition above about 42%;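 further: HEK293T cells co-transfected with LRH-1 and StAR promoter luciferase reporter; 0% = vehicle wells and 100% = parental cells lacking receptor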). The following applies: cell-based LRH-1 luciferase reporter, inverse agonism; at 3.6 µM; stronger effect = higher value.
Assay [3] has as its target Steroidogenic factor 1 (Homo sapiens) (UniProt Q13285). As to the kind of experiment: inverse agonism at SF1 nuclear receptor – cell-based, luminescence, high throughput, counter-screen for LRH-1 inverse agonist project (AID 651614; in the data active means inhibition above about 44%;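 further: cells cotransfected with StAR promoter reporter and SF1 expression vector; 0% = vehicle on cells with receptor and 100% = vehicle on cells lacking receptor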). The note with it: cell-based SF1 luciferase reporter, at 3.6 µM, stronger effect = higher value. A general note: Counterscreens check selectivity or assay interference.

The nature of assay [4]: compounds suppressing VP16-driven luciferase signal – cell-based, luminescence, high throughput, counter-screen for LRH-1 inverse agonist project (AID 651615). The note with it: Gal4-VP16 luciferase reporter cells, at 3.6 µM, stronger effect = higher value.

Chain of Nuclear receptor subfamily 5 group A member 2 (Homo sapiens) (O00482 whole entry, looked up): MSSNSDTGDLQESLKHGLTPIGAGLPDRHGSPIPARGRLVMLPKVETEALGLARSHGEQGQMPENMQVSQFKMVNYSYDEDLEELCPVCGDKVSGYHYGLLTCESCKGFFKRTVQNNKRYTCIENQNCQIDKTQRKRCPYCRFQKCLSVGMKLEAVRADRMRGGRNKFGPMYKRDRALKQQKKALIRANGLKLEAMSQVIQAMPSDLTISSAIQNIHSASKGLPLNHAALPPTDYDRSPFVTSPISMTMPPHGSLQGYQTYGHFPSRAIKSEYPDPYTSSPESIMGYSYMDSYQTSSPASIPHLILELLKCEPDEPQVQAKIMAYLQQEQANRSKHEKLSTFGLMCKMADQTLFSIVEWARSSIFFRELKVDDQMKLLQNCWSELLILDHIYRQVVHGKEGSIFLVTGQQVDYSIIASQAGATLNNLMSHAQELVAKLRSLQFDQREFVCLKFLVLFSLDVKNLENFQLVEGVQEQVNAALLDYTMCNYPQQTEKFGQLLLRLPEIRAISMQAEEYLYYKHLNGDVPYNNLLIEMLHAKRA
Chain of Steroidogenic factor 1 (Homo sapiens) (Q13285 whole entry, looked up): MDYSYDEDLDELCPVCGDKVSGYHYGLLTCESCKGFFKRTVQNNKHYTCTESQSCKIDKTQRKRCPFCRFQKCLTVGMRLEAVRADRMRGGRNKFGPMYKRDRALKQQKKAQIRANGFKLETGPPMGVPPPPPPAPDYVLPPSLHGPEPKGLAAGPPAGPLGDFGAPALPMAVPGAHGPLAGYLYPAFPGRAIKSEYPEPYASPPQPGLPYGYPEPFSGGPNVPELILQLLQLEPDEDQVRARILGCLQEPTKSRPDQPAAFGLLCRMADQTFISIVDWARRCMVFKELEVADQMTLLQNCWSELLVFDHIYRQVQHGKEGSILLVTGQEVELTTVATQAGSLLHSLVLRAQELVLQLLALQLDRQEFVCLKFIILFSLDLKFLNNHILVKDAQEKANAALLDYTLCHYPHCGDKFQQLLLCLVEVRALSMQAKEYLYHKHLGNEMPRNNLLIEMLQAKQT

Take `COc1cc([N+](=O)[O-])ccc1NC(=O)C[n+]1ccccc1`: the inhibition – broadly, the relative decrease from the control value, in per cent – was 15.1% in assay [1], 58.8% (active) in assay [2], 55.6% (active) in assay [3] and 3.98% in assay [4].
For `COc1cc(/C=N/n2nnnc2N)ccc1OCc1c(C)no[n+]1[O-]` the same measures were 9.05%, 54.4% (active), 42.6% and 10.5%.
With `O=C(COC(=O)c1ccc(=O)n(Cc2ccccc2)n1)Nc1ccc2c(c1)OCCO2`, the inhibition was 11.8% in assay [1], 51.1% (active) in assay [2], 43.7% (active) in assay [3] and -13.9% in assay [4].
The corresponding values for `CCN1C(=O)c2cccc3c(S(=O)(=O)Nc4ccccc4O)ccc1c23` are 38.4% (active), 34.1%, 36.2% and -88.6%.
The corresponding values for `COC(=O)c1ccc(COc2ccc(/C=N/NC(N)=S)cc2)o1` are 17.7%, 55.8% (active), 59% (active) and 15.7%.
With `OC[C@@H]1CN(Cc2ccc(-c3ccccc3)cc2)C[C@H](n2cnc3c(NC4CCC4)ncnc32)O1`, the inhibition in assay [1] is 16.5%; in assay [2], 53.4% (active); in assay [3], 60.2% (active); in assay [4], 56% (active).
Regarding `COc1ccccc1-c1cc(NC(C)=O)c2ncc(-c3ccc(S(C)(=O)=O)cc3)n2c1`, the inhibition is 23.8% in assay [1], 49.3% (active) in assay [2], 48.6% (active) in assay [3] and -21.1% in assay [4].
Take `O=C(COc1ccc(S(=O)(=O)N2CCCC2)cc1Cl)NCc1ccc2c(c1)OCO2`: the inhibition in assay [1] is 26.1%; in assay [2], 34%; in assay [3], 32.6%; in assay [4], 2.14%.
Consider `OCCCNc1ncnc2oc(-c3ccccc3)c(-c3ccccc3)c12`, for which the inhibition in assay [1] was 9.63%; in assay [2], 35.1%; in assay [3], 27.6%; in assay [4] it was 13.3%.
The corresponding values for `Cn1c(SCC(=O)Nc2ccc(N3CCOCC3)cc2)nnc1-c1ccccc1` are 0.41%, 46.2% (active), 47.5% (active) and -12.2%.
With `COc1ccc(NC(=O)COC(=O)c2c(-c3ccccc3)noc2C)cc1`, the inhibition in assay [1] is 15.3%; in assay [2], 63% (active); in assay [3], 66.1% (active); in assay [4], -5.04%.
The corresponding values for `COc1cc(NC(=O)c2ccc([N+](=O)[O-])o2)ccc1NC(=O)c1cccs1` are 30.9% (active), 61.1% (active), 61.9% (active) and -9.17%.
Consider `CCOC(=O)N1CCN(C(=O)CCl)CC1`, for which the inhibition in assay [1] is 11%; in assay [2] it was 56% (active); in assay [3], 57.9% (active); in assay [4] it was -8.13%.
The corresponding values for `CN(C)S(=O)(=O)c1cccc(CSCc2cccc(S(=O)(=O)N(C)C)c2)c1` are 7.72%, 59% (active), 38.9% and 46.1% (active).
With `Cc1cc(Br)ccc1NC(=O)CSc1nnc(CN2CCOCC2)n1C`, the inhibition was 15.4% in assay [1], 47.8% (active) in assay [2], 42.5% in assay [3] and 0.09% in assay [4].
The corresponding values for `Clc1ccc(Cn2ncc3c(NCc4ccccc4)ncnc32)cc1` are 43.3% (active), 59.4% (active), 51.4% (active) and 14.4%.
The corresponding values for `CCc1cc(=O)oc2cc(C)cc(OCC(=O)NC3CC3)c12` are -0.05%, 66.5% (active), 55.9% (active) and 10.2%.
For `CC(=O)N1CCc2c(sc(NC(=O)c3ccc([N+](=O)[O-])o3)c2C(N)=O)C1` the same measures were 19.9%, 65.2% (active), 65.3% (active) and -14.1%.
Regarding `COCC(=O)NC1CCN(CC(=O)Nc2ccc(OC)cc2[N+](=O)[O-])CC1`, the inhibition is 14.2% in assay [1], 60.2% (active) in assay [2], 60.8% (active) in assay [3] and -2.25% in assay [4].
As to `CCOc1ccc(CCNC(=O)COC(=O)/C=C/c2ccc(OC(F)F)c(OC)c2)cc1OCC`, the inhibition in assay [1] is 12.5%; in assay [2], 51.5% (active); in assay [3], 47.1% (active); in assay [4] it was -3.71%.
As to `CCOc1ccc(NC(=O)CSc2nncc(=O)n2N)cc1`, the inhibition was 12.1% in assay [1], 64.5% (active) in assay [2], 43.6% (active) in assay [3] and -9.32% in assay [4].
For the molecule `O=C(c1ccc(Cl)cc1)N1CCCCC(Cl)C1=O` (stereo not drawn), the inhibition was 20.5% in assay [1], 56.1% (active) in assay [2], 57.2% (active) in assay [3] and 1.69% in assay [4].
For `CC1OC(CC(=O)O)CC2=C1C(=O)c1c(O)cccc1C2=O` (stereo not drawn) the same measures were 95.4% (active), 111% (active), 98.2% (active) and 95.8% (active).
The corresponding values for `Cc1ccccc1NC(=O)c1ccc([N+](=O)[O-])o1` are 8.33%, 64.8% (active), 57.6% (active) and -16%.
The corresponding values for `O=C(NCCN1C(=O)S/C(=C\c2ccc(OC(F)F)cc2)C1=O)c1cnccn1` are 44% (active), 30.1%, 33.1% and 14.9%.
Consider `COc1ccc(OC)c(C2NC(=O)c3sc(=S)n(-c4ccccc4)c3N2)c1` (stereo not drawn), for which the inhibition in assay [1] is 10.5%; in assay [2] it was 53.5% (active); in assay [3] it was 45.4% (active); in assay [4] it was -4.35%.
For `O=C(c1ccc(Oc2ccc([N+](=O)[O-])cc2Cl)cc1)N1CCCC1` the same measures were 6.61%, 46.2% (active), 58.9% (active) and 4.32%.
